KB-3-1 tox: qHTS assay for MDR1-selective chemotherapeutics: Primary screen using the parental adenocarcinoma cell KB-3-1; KB-3-1 viability, CellTiter-Glo ATP luminescence, 72 h; Potency, µM (doses to about 46.1 µM), usual class: cytotoxic; 400,000 compounds, 1.4% hits; AID 1347075, 2019; note: % is set by controls: 0 for no effect and ±100 for the full control effect; nearly all actives have a fitted effect of over 60% in size
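Cells are dispensed, compounds pinned in, plates held at 37 °C for 72 h, then CellTiter-Glo is added and luminescence read after 10 minutes. Cell line: parental KB-3-1 in phenol-red-free DMEM, 10% FBS.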
KB-V1 cytotox: qHTS assay for MDR1-selective chemotherapeutics: Primary screen using the drug-selected MDR subline cells KB-V1; KB-V1 MDR cells viability, CellTiter-Glo, 72 h; Potency, µM (series often up to 46.1 µM), hits mostly cytotoxic; 400,000 compounds, 3.4% hits; AID 1347076, 2019; note: % is set by controls: 0 for no effect and ±100 for the full control effect; nearly all actives have a fitted effect of over 60% in size
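Drug-selected KB-V1 cells, grown in DMEM lacking phenol red with 10% FBS, receive compound titrations; after three days at 37 degrees C, surviving cell ATP is quantified by CellTiter-Glo luminescence and responses normalized and curve-fitted.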
MCF10A rerep: A quantitative high throughput screen for small molecules that induce DNA re-replication in MCF 10a normal breast cells; 350,000 compounds, 2.9% hits; Potency, µM (titrated, usually from 46.1 µM), without a hit: top-dose activity, positive = re-replication, usual class: activators; MCF 10A DNA re-replication, Hoechst nuclear intensity, 48 h; AID 624296, 2012; note: % of control where 0% means no effect; nearly all actives have a fitted effect of over 50% in size
PINK1 expr mod: A Quantitative High throughput Screen to Identify Chemical Modulators of PINK1 Expression. PINK1 immunofluorescence, high-content cytometry, 24 h. 410,000 compounds, 0.2% hits. AID 624263, 2012. Potency, µM (highest dose often 76.6 µM), for the others: at the highest dose activation (PINK1 increase), usual class: activators; active = well fitted activation curve with a large enough effect; inconclusive = small, poorly fitted or top-dose-only effect; cell line not stated here; note: % of control where 0% means no effect; nearly all actives have a fitted effect of over 65% in size
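Measures PINK1 amount and localization on or inside mitochondria by immunofluorescence. Stable cells get compounds at 5 concentrations for 24 hours before fixation and staining; CCCP controls included.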
SW480 rerep: A quantitative high throughput screen for small molecules that induce DNA re-replication in SW480 colon adenocarcinoma cells | SW480 DNA re-replication, Hoechst DNA content imaging, 48 h | Potency, µM (titrated, usually from 46.1 µM), for the others: at the top dose re-replication activation, actives largely listed as activators | 340,000 compounds, 1.8% hits; note: % of control where 0% means no effect; nearly all actives have a fitted effect of over 55% in size
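DNA re-replication was detected as more nuclei of elevated Hoechst intensity after 48 hr exposure to compound (23 nL pinned per well of 250 cells).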
TSG101-PTAP inh: qHTS Assay for Iinhibitors of HIV-1 Budding by Blocking the Interaction of PTAP/TSG101. Potency, µM (doses to about 115 µM), without a hit: top-dose activity change, negative = inhibition, usual class: inhibitors. 340,000 tested, under 10 active. Fluorescence polarization, FITC-PTAP peptide / Tsg101 binding; active = well fitted inhibition curve with a large enough effect in the main read-out, with a control signal flat, not every such curve was filed as active; inconclusive = small, poorly fitted or top-dose-only effect, or effect the other way, or a change in a side signal; inactive = no such curve, though single readings can be large or run the other way; note: % of control where 0% means no effect
Target sequence (Q99816 whole entry, looked up): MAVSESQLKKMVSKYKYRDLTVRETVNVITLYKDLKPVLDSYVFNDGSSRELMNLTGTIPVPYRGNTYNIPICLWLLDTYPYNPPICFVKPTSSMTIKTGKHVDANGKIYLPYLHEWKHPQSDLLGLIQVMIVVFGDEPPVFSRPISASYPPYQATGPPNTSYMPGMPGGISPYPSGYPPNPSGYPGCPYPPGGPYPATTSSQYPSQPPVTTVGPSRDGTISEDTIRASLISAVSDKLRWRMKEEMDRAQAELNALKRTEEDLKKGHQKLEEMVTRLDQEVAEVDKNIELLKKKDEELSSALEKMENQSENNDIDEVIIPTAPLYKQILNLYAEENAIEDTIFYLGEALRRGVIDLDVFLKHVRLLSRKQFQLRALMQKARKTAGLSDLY
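FP read-out: FITC-PTAP peptide, 50 nM final, binding Tsg101 binding domain, 10 uM final; 20 min, r.t.; 10 mM HEPES pH 7.5, 0.15 M NaCl, 0.01% Tween 20, 3 mM EDTA, 0.1 mM TCEP.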
The depositor's hits bear a star; i = inactive; ? = inconclusive; · = not tested or not shown; [ ] = dose if it differs, or a comment. The list is not random: actives were taken first. Their share in the collection is about 6.8%. Unless noted, calls come from the whole dose curve; as a rule, active = well fitted curve in the direction sought with a large enough effect; inconclusive = small, poorly fitted or top-dose-only effect, or another doubt; inactive = no such curve, though single readings can be large; an effect the other way counts as inactive or inconclusive. Potency is the fitted concentration of half-maximal effect.

SMILES | KB-3-1 tox | KB-V1 cytotox | MCF10A rerep | PINK1 expr mod | SW480 rerep | TSG101-PTAP inh
O=C(NCc1ccco1)C1CC(c2ccccc2C(F)(F)F)=NO1 (centres undefined) | i | i | 46.1% | 10.1% | -16.3% | 2.3%
COc1ccc(CC(=O)Nc2ccc(S(=O)(=O)Nc3ncccn3)cc2)cc1OC | i | i | -19.2% | 0.6% | 16.4µM* | -10.8%
CCOc1cc(CNCCc2ccc(S(N)(=O)=O)cc2)ccc1OCc1ccccc1 | ? | ? | 20.6µM* | -1.0%[38.3 µM] | ? | -3.2%
Cc1nn(Cc2ccccc2)c(C)c1C(=O)OCC(=O)c1cc(C)n(CC(F)(F)F)c1C | ? | ? | 13µM* | -1.4% | 3.8% | -2.6%
COc1cc(N=Nc2cccc(S(N)(=O)=O)c2)c2ccccc2c1N | 23.1µM* | i | ? | 0.4% | 13.7% | -1.3%
Cc1cc(N2CCN(c3ccccc3Cl)CC2)n2cc(-c3ccccc3)nc2n1 | ? | 16.4µM* | ? | 17.6% | -0.6% | -0.1%
CC(C)(C)c1ccc(OCC(=O)NNC(=S)NC(=O)c2ccccc2[N+](=O)[O-])c(Br)c1 | ? | ? | 20.6µM* | ? | ? | -7.5%
CC(C)C(OC(=O)CN1C(=O)COc2ccccc21)C(=O)NC1CCCC1 (centres undefined) | i | 6.51µM* | -1.7% | -3.3%[38.3 µM] | -7.2% | 0.7%
OC(COc1ccc(OCC(O)CN2CCCCCC2)cc1)CN1CCCCCC1 (centres undefined) | i | i | -2.6% | 3.3% | -8.4% | -1.5%
Cc1cc(N2CCC(C)CC2)nc2ccc(NC(=O)Cc3ccccc3Br)cc12 | i | i | · | 13.9% | · | ·
Cc1ccc(NS(=O)(=O)c2cc3c(cc2C)OCC(=O)N3)cc1C | i | ? | · | · | · | ·
C/C(=N\N1C(=O)c2ccccc2NC1c1ccco1)c1ccccc1O (centres undefined) | ? | ? | 4.11µM* | -1.9% | ? | -2.4%
NC(=O)c1cc(Cc2ccccc2)sc1NC(=O)c1ccco1 | ? | 9.2µM* | ? | 4.1%[38.3 µM] | 17.5% | -4.7%
COc1nc(NC(C)(C)C)nc(Oc2ccc(=O)n(-c3ccccc3)n2)n1 | i | 20.6µM* | 10.8% | 3.3%[38.3 µM] | -0.7% | -2.3%
COc1ccc(N(CC(=O)NCCSc2ccccc2)S(C)(=O)=O)cc1 | ? | i | -1.6% | -1.0% | 3.3% | -2.7%
CN(c1ccccc1C(=O)Nc1cccc(Cl)c1Cl)S(C)(=O)=O | i | 16.4µM* | 0.2% | -0.2% | 1.9% | -7.9%
NC(=O)Cn1c(=O)n(CCCCCC(=O)NCc2ccccc2Cl)c(=O)c2sccc21 | · | · | · | -0.7% | · | ·
CC(=O)C1=C(O)C(=O)N(c2ccc(Br)cn2)C1c1ccc(Br)cc1 (centres undefined) | 3.66µM* | ? | ? | 13.8% | ? | -9.9%
COCc1c(C(=O)N2CCN(C(C)C)CC2)cnn1-c1nccc(-c2cc(C)sc2C)n1 | · | · | · | -0.6% | · | ·
CCn1c2ccccc2c2cc(NC(=O)CSc3nnnn3-c3ccccc3)ccc21 | i | i | 9.1% | 8.9% | 0.3% | -2.6%
OC(CNCc1ccccc1F)COc1cccc2ccccc12 (centres undefined) | i | i | ? | 9.3% | 20.6µM* | -6.7%
CSc1ccc(CCNC(=O)NCc2noc3ccccc23)cc1 | i | i | · | -1.2% | · | ·
ClC(=C\c1ccccc1)/C=N/N1CCN(c2ccccn2)CC1 | i | 18.4µM* | 11.5% | 16.6% | 1.9% | 17.0%
Cc1ccc(CNC(=O)c2nc(SCc3cccc(C)c3)ncc2Cl)cc1 | ? | i | · | 4.6% | · | ·
CCN1C(=O)c2cccc3c(NC(=O)c4ccc5c(c4)OCCO5)ccc1c23 | ? | i | 25.9µM* | ? | ? | ?
SMILES | KB-3-1 tox | KB-V1 cytotox | MCF10A rerep | PINK1 expr mod | SW480 rerep | TSG101-PTAP inh
CCCCNC(=O)c1cc(-c2ccc(OC)cc2)on1 | i | i | 0.9% | 26.4%[38.3 µM] | -11.1% | -10.8%
Cc1ccc2[nH]c(CSc3nnc(NC(=O)COc4ccccc4C)s3)cc(=O)c2c1 | i | i | · | 2.3% | · | ·
COc1ccc(Cl)cc1-c1cc2c(c(OC)c1)OCCN(Cc1cccn1-c1nccs1)C2 | · | · | · | -1.3% | · | ·
O=C(CCN1CCCC1)Nc1ccccc1 | i | i | 0.3% | -0.1% | -1.4% | -3.5%
CC[C@@H]1C(c2ccc(F)cc2)=NN(c2ccccc2)[C@H]1C(=O)N1CCOC1=O | i | i | ? | 1.8% | 16.3% | 4.0%
Fc1ccc2ncc3c(-c4ccccc4)n[nH]c3c2c1 | i | i | · | 1.1% | · | ·
Cc1ccc(Cl)cc1NC(=O)N1CCC(CN2CCc3ccccc3C2)CC1 | · | · | · | -0.7% | · | ·
Cc1c(C(=O)NCc2ccc([N+](=O)[O-])cc2)sc(=O)n1Cc1ccc2c(c1)OCO2 | i | 14.6µM* | · | -1.2% | · | ·
Cn1cc([N+](=O)[O-])c(C(=O)Nc2nccs2)n1 | i | i | 4.61µM* | -1.2% | ? | -8.6%
CCOc1ccc(NC(=O)c2ccccn2)cc1 | ? | 20.6µM* | 21.3% | 0.6% | -1.6% | -3.1%
O=C(Cn1c(-c2cccs2)cc2cc(F)ccc21)NCCc1ccc(Cl)cc1 | i | i | · | 14.2% | · | ·
O=C(N/N=C/c1c[nH]c2ccccc12)C1COc2ccccc2O1 (centres undefined) | 5.8µM* | 2.59µM* | 20.6µM* | 9.8% | ? | 0.0%
O=C(CN1C(=O)NC2(CCCCC2)C1=O)Nc1cccc2ncccc12 | i | i | -0.4% | 0.7% | 20.6µM* | -5.7%
CC(=O)c1ccc2noc(-c3ccccc3)c2c1 | i | ? | -3.1% | -1.3% | 25.5% | -1.4%

Source: PubChem
